# An excerpt weighted towards active compounds, which were near 1.6% of everything screened.
# TNFa cytotox = HUVEC cytotoxicity counter-screen, TNF alpha stimulated; hit rate 0.17% among 93,000; cell count reduction, % at 2 µM; HUVEC TNFalpha-stimulated, Hoechst cell count, imaging;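 active = cell count reduction exceeding the screen mean by over 5 SD, scaled to untreated wells per plate, cut at about 78% in these data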;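 also: cells counted after 24 h of TNF alpha exposure following the 1 h pretreatment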
# IL1B NFkB pot = enhances IL-1B driven NFkB nuclear translocation | hit rate 0.3% among 94,000 | activation, % at 2 µM | HUVEC IL-1B NFkB p65 nuclear translocation imaging;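 active = activation above 40%, about the mean plus 3 SD, also judged a hit on visual image review; inconclusive = activation above 40% but not a hit on visual review; inactive = activation not above 40% and no visual hit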;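 also: percent activation is computed from the nuclear over cytoplasmic p65 intensity ratio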
# cytoskel mod = alters cytoskeleton assembly in HUVEC cells. inhibition, % at 2 µM. hit rate 0.18% among 91,000. HUVEC TNFa F-actin phalloidin imaging, high content;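 active = inhibition above the batch mean plus 3 SD and confirmed as a hit by visual image inspection, cut at about 30% in these data, passing the limit was not always enough; inconclusive = above the inhibition threshold but rejected on visual inspection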
# VCAM1 TNFa inh = reduces TNF alpha induced VCAM1 expression in HUVEC | HUVEC TNFa-induced VCAM-1 immunofluorescence, high-content imaging | inhibition, % at 2 µM | hit rate 0.48% among 95,000 | AID 802;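 active = inhibition above the batch mean plus 3 SD, with images confirmed as a hit by eye, cut at about 37% in these data; inconclusive = inhibition above that limit but hit not confirmed in images; inactive = inhibition not above that limit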;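 also: 0% = TNF-stimulated DMSO wells and 100% = unstimulated control wells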
# IL1B NFkB inh = blocks IL-1B driven NFkB nuclear translocation in HUVEC cells; HUVEC IL-1B NFkB p65 nuclear translocation imaging; inhibition, % at 2 µM; hit rate 0.43% among 94,000;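 active = inhibition above about 30% together with a positive call from visual inspection of the well image, limit read from the data; inconclusive = inhibition above a set limit but visual check negative; inactive = inhibition not above a set limit, visual check negative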;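 also: nuclear over cytoplasmic p65 intensity ratio measured by imaging; 0% = IL-1B stimulated DMSO wells and 100% = unstimulated DMSO wells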
# IL1B cytotox = toxic to HUVEC cells under IL-1B stimulation. hit rate 0.41% among 94,000. AID 845. HUVEC cell count loss, Hoechst imaging, IL-1B stimulated. cell count reduction, % at 2 µM;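 active = cell count reduction more than 3 SD above the screen-wide mean, cut at about 70% in these data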;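 also: normalized per plate to untreated control cells as the no-loss baseline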
# An asterisk follows results filed as active; u = inconclusive; x = not tested or not shown.
SMILES,TNFa cytotox,IL1B NFkB pot,cytoskel mod,VCAM1 TNFa inh,IL1B NFkB inh,IL1B cytotox
CN(C)c1ccc(/C=N/NC(=O)c2ccc(Cl)cc2)cc1,-8,-50,10,-1,50*,-30
O=C(NCC(c1cccnc1)N1CCN(c2ccccc2)CC1)c1ccc2c(c1)OCO2 (stereo not drawn),-19,33,25,10,-32,-2
CC(=O)Oc1cccc(N2C(=O)C3CC=CCC3C2=O)c1 (stereo not drawn),-28,30,12,-12,-30,89*
O=C(CO)N/N=C/c1ccc(Cl)cc1,7,2,-4,6,-2,-10
C=CCn1c(CCC(=O)Nc2ccc(C)c(Cl)c2)nnc1SCC(=O)Nc1ccccc1C,8,10,-14,-14,-10,-11
COc1ccc2[nH]c(=O)c(NC(N)=S)nc2c1,-21,-7,23,6,6,89*
CO/N=C/C(=N\Nc1ccc(C)cc1)C(=O)c1ccc(OC)cc1,24,-3,-19,40*,3,24
Cc1ccc(S(=O)(=O)N2C(=S)SCC2(C)C)cc1,-28,-2,11,11,2,-17
CCn1cnc2scc(-c3ccccc3)c2c1=O,-10,3,-7,-9,-3,-1
CN1CCN(Cc2cc(=O)oc3cc4c(cc23)CCC4)CC1,-26,41*,20,-1,-41,-12
CC(C)(C)NC(=O)COC(=O)c1cc(S(=O)(=O)N2CCCCC2)ccc1N1CCOCC1,-11,6,5,9,-6,10
CCOc1cccc(C2C(C(=O)c3ccc(C)o3)=C(O)C(=O)N2Cc2ccncc2)c1 (stereo not drawn),9,-31,-4,-3,30*,-8
COc1ccccc1C(=O)Nc1ccc2c(c1)nc(CN1CCN(C(C)=O)CC1)n2C,-10,8,6,90*,-8,21
O=C(c1cc2ccccc2oc1=O)N1CCN(c2ncccn2)CC1,-12,2,14,-1,-2,8
O=C(CCSc1nc(-c2ccco2)cc(C(F)(F)F)n1)NCc1cccs1,-15,47*,22,0,-47,-40
COc1ccccc1-c1cc(C(=O)N/N=C/c2cccs2)c2ccccc2n1,-17,3,11,10,-3,21
Nc1sccc1C(=O)c1ccc(Cl)cc1,-62,18,30,92*,-18,-38
O=C(CCCOc1ccccc1)N1CCCc2ccccc21,-4,-55,13,31,55*,5
CCOC1=NC(C(=O)O)c2ccccc2/C(=C(/C)Cl)N1 (stereo not drawn),54,-7,-12,92*,7,9
O=C/C(=C\Nc1ccc(Cl)cn1)c1nc2cc(Cl)ccc2o1,-10,50*,8,7,-50,-8
O=C(COc1ccccc1Cl)NCc1ccco1,-12,-99,5,9,99*,80*
COc1cc(Cl)c(S(=O)(=O)NCc2ccccn2)cc1Cl,-2,-1,5,1,1,-5
CCn1c(SCC(=O)Nc2ccc(C(=O)OC)cc2)nnc1-c1cccs1,-9,22,-1,55*,-22,-9
COc1ccc(OC)c(NC(=O)c2cc3ccccc3o2)c1,-21,1,-1,-8,-1,8
N=C1C(c2nc3ccccc3s2)=C(O)CN1Cc1ccco1,-5,-6,-8,96*,6,-12
SMILES,TNFa cytotox,IL1B NFkB pot,cytoskel mod,VCAM1 TNFa inh,IL1B NFkB inh,IL1B cytotox
CC(C)CC(=O)O/N=C1\C(=O)N(Cc2ccc(Cl)cc2)c2ccc([N+](=O)[O-])cc21,-16,47*,4,10,-47,92*
COc1ccc(-c2cc(C(F)(F)F)nc(-n3cc(Cl)cn3)n2)cc1,0,4,x,-2,-4,7
COc1ccc2nc(SCC(N)=O)[nH]c2c1,-10,-10,10,-1,10,6
CC1(c2ccc(Cl)c(Cl)c2)NC(=S)N2C1NC(=S)N2c1ccccc1 (stereo not drawn),-8,x,-9,26,x,x
COc1cc(OC)nc(Oc2ccccc2C(=O)Oc2cccc(C)c2)n1,-12,13,12,2,-13,-17
CC(C)(C(=O)c1ccccc1)/[N+]([O-])=C/c1ccccc1F,-15,-1,22,1,1,4
O=C(OCC(=O)c1ccc([N+](=O)[O-])cc1)/C(=C\c1ccc(Cl)cc1)NC(=O)c1ccccc1,x,-18,x,x,18,-26
CCCc1sc(N/N=C/c2ccccn2)nc1-c1ccc(Br)cc1,-8,24,4,94*,-24,-23
CCOc1ccc(NC(=O)CSc2nnc(C(C)C)n2CC)cc1,-39,u,2,3,-57,95*
COc1ccc(Cn2nnnc2C(c2cccs2)N2CCCCCC2)cc1 (stereo not drawn),24,7,-9,-1,-7,-3
Nc1ccc2c3c(cccc13)CC2,-3,-2,51*,20,2,4
CC1=C(C#N)C(c2ccc3ncccc3c2)C(C#N)=C(C)N1,12,-50,-15,4,50*,-23
Nc1nc2ccc(O)cc2s1,-10,-35,-3,24,35*,-33
CCn1c(Sc2nc(C)nc3scc(-c4cccs4)c23)n[nH]c1=O,1,6,34,18,-6,2
CCOC(=O)Cc1csc(SCC(=O)c2c(N)n(CC(C)C)c(=O)n(C)c2=O)n1,-28,-19,6,-2,19,-10
Cc1cc(=O)oc2cc(OC(=O)CCN3C(=O)c4ccccc4C3=O)ccc12,-1,3,-16,7,-3,-61
CCOC(=O)Cc1csc(SCC(=O)/C(C#N)=C(\C)N)n1,79*,4,22,59*,-4,4
COc1ccc(NC2c3ncccc3C(=O)N2Cc2ccccc2)c(OC)c1 (stereo not drawn),-9,16,-12,8,-16,90*
CC(C)Sc1nc2c(c(=O)[nH]c(=O)n2C)n1C,19,1,6,1,-1,29
Cn1cc(/C=N/n2cnc3scc(-c4ccc(Cl)cc4)c3c2=O)c2ccccc21,65,-37,-205,75*,37*,57
CCn1c(SCC(=O)NCc2ccco2)nc2c1c(=O)n(C)c(=O)n2C,-38,18,5,0,-18,-7
COc1cccc(CNC(=O)C2CCN(Cc3cnn(-c4ccccc4)c3-n3cccc3)CC2)c1,x,63*,-9,18,-63,-7

# Bioassay records as filed in PubChem BioAssay.
